In PubChem BioAssay (NCATS):
Inconclusive results are not listed. Unmarked numbers belong to inactive results. Active and inactive are the calls of the source. Calls come from the whole dose curve; as a rule, active = well fitted inhibition curve with a large enough effect; inconclusive = small, poorly fitted or top-dose-only effect; inactive = no such curve, though single readings can be large or run the other way.

The compounds below were run on Zika virus NS2B-NS3 protease (linked construct) (assay: Primary screen NINDS Rhodamine qHTS for Zika virus inhibitors (AID 1347160; note: nearly all actives have a fitted effect of over 55% in size)). Conditions: purified NS2B-NS3 protease, Rhodamine110 substrate fluorescence; series mostly up to 57.1 µM; activity change, negative = inhibition: at the top concentration.
From the text: Avindra Nath, Ph.D., National Institute of Neurological Disorders and Stroke (NINDS), Bethesda, MD
Radhakrishnan Padmanabhan, Ph.D., Georgetown University (GU), Washington D.C.
Zika Virus causes congenital defects, including microcephaly and is associated with Guillain-Barre syndrome, eningoencephalitis and myelitis in infected adult. […] Using a target-based approach, we hope to establish a screening paradigm to uncover novel, cell-active NS2B-NS3 protease (Zika Virus) specific inhibitors from NCATS' collection of small molecules using qHTS.
Four assay panel was created to identify potential Zika Virus inhibitors. Namely, (1) GU unlinked NS2B-NS3 AMC tagged protease qHTS, (2) GU unlinked NS2B-NS3 Rhodamine tagged protease qHTS, (3) NINDS linked NS2B-NS3 AMC tagged protease qHTS, (4) NINDS linked NS2B-NS3 Rhodamine tagged protease qHTS. Active compounds were re-acquired and re-screened to confirm inhibition. Inhibitors were further screened against various confirmatory and counterscreens in dose response format.
Early Translation Branch (ETB)
National Center for Advancing Translational Sciences (NCATS), Rockville, MD
National Institute of Health (NIH), Bethesda, Maryland
For the linked assay, Nath lab (NINDS) provided the purified linked NS2B-NS3 protease which is consists of hydrophilic domain of NS2B linked to the NS3 protease domain by a flexible (-[…]-) linker. Control compound aprotinin is obtained from Thermo Scientific (#78432; Waltham, Massachusetts). Rhodamine110 substrate ([N-Cbz]-Nle-Lys-Arg-Arg-Rhod110-Arg-Arg-Lys-Nle-[N-Cbz]) was purchased from either Genscript or Bachem.
1536-well Protease (Rhodamine110 Substrate) Assay:
Briefly, 3 microL of enzyme (25 nM final concentration), in assay buffer (10 mM Tris-HCl pH 8.0 with 0.01% Tween 20) were dispensed into a 1,536-well solid-bottom black plate (Greiner Bio One, Monroe, NC). Twenty-three nL of compounds (final concentration range 7.28 nM to 114 microM) or control Aprotinin (final concentration range 3.47 nM to 114 microM) were transferred via Wako Pin-tool (Wako Automation, Richmond, VA). Samples were incubated (room temperature, protected from light) for 15 minutes followed by a 1 microL Rhodamine110 substrate addition (1.5 microM final concentration). Plates were then immediately read on a ViewLux High-throughput CCD imager (PerkinElmer, Waltham, MA) equipped with FITC fluorescence optics (480(20) nm excitation, 540(25) nm emission), then incubated (room temperature, protected from light) for 15 minutes (~15% conversion). The change in fluorescence intensity over the 15-minute reaction period was normalized against no-inhibitor and no-enzyme controls and the resulting percent inhibition data were fitted to a 4-parameter Hill equation. Aprotinin was used as intraplate control.
% is set by controls: 0 for no effect and ±100 for the full control effect; potency is the fitted concentration of half-maximal effect.

Structure (SMILES)	activity change, negative = inhibition	Potency	outcome
CO[C@H]1/C=C/C=C/C=C/C[C@H](OC(=O)[C@@H](C)NC(=O)C2CCCCC2)[C@H](C)[C@@H](O)/C(C)=C/CCc2cc(O)cc(c2)NC(=O)C1	-15.5% [at 15.1 µM]	–	–
CCCCc1nc2cc(/C=C/C(=O)NO)ccc2n1CCN(CC)CC	11.3%	–	–
CC(C)N(CCCCOCC(=O)NS(C)(=O)=O)c1cnc(-c2ccccc2)c(-c2ccccc2)n1	–	28.2 µM (active)	–
O=C(/C=C/c1ccccc1)OC[C@]12O[C@H]1[C@@H](O)[C@@H]1C=CO[C@@H](O[C@@H]3O[C@H](CO)[C@@H](O)[C@H](O)[C@H]3O)[C@@H]12	20.6% [at 33.1 µM]	–	–
COc1ccc(F)cc1-c1cc(NC(=O)[C@@H]2CCCNC2)ncc1Cl	–	–	inactive
O=C(OCC1=CC(O)C2C=CO[C@@H](O[C@@H]3O[C@H](CO)[C@@H](O)[C@H](O)[C@H]3O)C12)c1ccccc1 (stereo not given in full)	-19.6% [at 33.1 µM]	–	–
O=C(COc1cccc2c(=O)[nH]ccc12)c1ccccc1	1.97%	–	–
NC(=O)c1cccc(-c2cc(OC(=O)NC3CCCCC3)ccc2O)c1	9.43%	–	–
COC(=O)C1=CO[C@@H](O[C@@H]2O[C@H](CO)[C@@H](O)[C@H](O)[C@H]2O)[C@@H]2C(CO)=CC[C@]12O	-7.44% [at 33.1 µM]	–	–
COc1cc(C(=O)NC2CCN(C)CC2)c(F)cc1Nc1ncc2c(n1)N(C1CCCC1)CC(F)(F)C(=O)N2C	12.8%	–	–
O=C(/C=C/c1ccc(O)cc1)OC1[C@H](O)CC(O)(C(=O)O)C[C@H]1O (stereo not given in full)	-2.21% [at 33.1 µM]	–	–
CC1OC(OC2C(CO)OC(OCC3OC(OC(=O)C45CCC(C)(C)CC4C4=CCC6C7(C)CCC(OC8OC(CO)C(O)C(OC9OC(CO)C(O)C(O)C9O)C8O)C(C)(C)C7CCC6(C)C4(C)CC5)C(O)C(O)C3O)C(O)C2O)C(O)C(O)C1OC1OC(CO)C(O)C(O)C1O (stereo not given)	–	–	inactive [at 10.7 µM]
OC[C@H]1O[C@@H](O[C@H]2[C@H](OCc3ccccc3)O[C@H](CO[C@@H]3OC[C@@H](O)[C@H](O)[C@H]3O)[C@@H](O)[C@@H]2O)[C@H](O)[C@@H](O)[C@@H]1O	-5.67% [at 33.1 µM]	–	–
O=C(Nc1ccn[nH]1)c1c(F)cccc1F	–	–	inactive
C=C(C(=O)O)C1CCC2(C)CCC(O)C(=C)C2C1 (stereo not given)	–	8.91 µM (active)	–
OC[C@H]1O[C@@H](Oc2ccccc2)[C@H](O)[C@@H](O)[C@@H]1O	-12.5%	–	–
C#CC[C@H](c1nc2cc(Cl)ccc2c(=O)n1Nc1ccccc1)N(CCCN)C(=O)c1cccc(Cl)c1F	44.6%	–	–
C[C@@H]1C(=O)O[C@H](C)[C@H]1CC(=O)[C@](C)(O)[C@H]1CC[C@@]2(O)C3=CC(=O)[C@@H]4C[C@@H](O)[C@@H](O)C[C@]4(C)C3CC[C@]12C (stereo not given in full)	-1.43% [at 33.1 µM]	–	–
CCCC(=O)C1CCN(c2ncnc3c2CN(C(=O)c2ccc(-c4ccccc4)cc2)CC3)CC1	6.78%	–	–
COc1ccc(CCO[C@@H]2CCCC[C@H]2N2CC[C@@H](O)C2)cc1OC	–	–	inactive

Structure (SMILES)	activity change, negative = inhibition	Potency	outcome
O=C(NCC(O)CO)c1ccncc1Nc1ccc(I)cc1F (stereo not given)	2.77%	–	–
O=C(/C=C\c1ccc(O)cc1)N[C@@H](Cc1ccc(O)cc1)C(=O)O	–	12.6 µM (active)	–
COc1c2c(c(CO)c3c1C(=O)OC3)OC1(C)CCC3(O)C(C)(C)OC(=O)CCC3(C)C1C2 (stereo not given)	-1.44% [at 33.1 µM]	–	–
CC1CC(O)C2(OC1=O)OC1C(O)C3C4CCC5CC(OC6OC(CO)C(O)C(O)C6OC6OC(C)C(O)C(O)C6O)CCC5(C)C4CCC3(C)C1C2C (stereo not given)	12.4% [at 15.1 µM]	–	–
Cn1nc(C(C)(C)C)cc1C(=O)NC(Cc1cccc(Cl)c1)C(=O)NCC#N (stereo not given)	3.65%	–	–
CCOc1cc(C(=O)N2CCC(N3CCN(C)CC3)CC2)ccc1Nc1ncc2c(n1)N(C1CCCC1)c1ccccc1C(=O)N2C	107%	–	–
CC1=C(C(=O)O)/C(=C\CO[C@@H]2O[C@H](CO)[C@@H](O)[C@H](O)[C@H]2O)C(OC(=O)/C=C\c2ccc(O)cc2)C1 (stereo not given in full)	–	–	inactive [at 33.1 µM]
COc1ccc(C[C@H](N)C(=O)N[C@@H]2[C@H](O)[C@H](n3cnc4c(N(C)C)ncnc43)O[C@@H]2CO)cc1	75.6%	–	–
[N-]=[N+]=N[C@]1(CO)O[C@@H](n2ccc(=O)[nH]c2=O)[C@@H](O)[C@@H]1O	28%	–	–
COC(=O)C[C@H]1C(C)(C)[C@H](OC(C)=O)C2CC3=C4CC(=O)O[C@@H](c5ccoc5)[C@]4(C)CCC3[C@@]1(C)C2=O (stereo not given in full)	-1.08% [at 33.1 µM]	–	–
CCCC(=O)O[C@@H]1[C@@H]2[C@@H](OC(C)=O)[C@]3(C)C(=O)[C@H]4[C@@H](OC(C)=O)C(C)(C)C[C@H]4[C@]3(C)C(=O)[C@@]2(OC(C)=O)C[C@@H]1C	12.7% [at 33.1 µM]	–	–
O=C(O)Cc1ccc2oc(-c3ccc(NC(=O)/C=C/c4ccc(Br)cc4)c(F)c3)nc2c1	–	3.16 µM (active)	–
CC(C)=CCC[C@](C)(O[C@@H]1O[C@H](CO)[C@@H](O)[C@H](O)[C@H]1O)[C@H]1CC[C@]2(C)[C@@H]1[C@H](O)CC1[C@@]3(C)CC[C@H](O)C(C)(C)C3[C@@H](O[C@@H]3O[C@H](CO)[C@@H](O)[C@H](O)[C@H]3O)C[C@]12C (stereo not given in full)	-7.37% [at 15.1 µM]	–	–
CC1=CCC2C(C)(C)CCC[C@]2(C)[C@@]12CC[C@](C)(CC(=O)O)O2 (stereo not given in full)	-3.57% [at 33.1 µM]	–	–
CCCCC1CCN(CCCC(=O)c2ccccc2C)CC1	28.1%	–	–
C[C@@H]1O[C@@H](O[C@@H]2CO[C@@H](O[C@H]3CC[C@@]4(C)C(CC[C@]5(C)C4CC=C4[C@@H]6CC(C)(C)CC[C@]6(C(=O)O[C@@H]6O[C@H](CO)[C@@H](O)[C@H](O)[C@H]6O)CC[C@]45C)[C@]3(C)CO)[C@H](O)[C@H]2O[C@@H]2O[C@H](CO)[C@@H](O)[C@H](O)[C@H]2O)[C@H](O)[C@H](O)[C@H]1O (stereo not given in full)	18.4% [at 15.1 µM]	–	–
C=C[C@H]1[C@H](O[C@@H]2O[C@H](CO)[C@@H](O)[C@H](O)[C@H]2O)OC=C(C(=O)OC)[C@H]1C[C@@H]1c2cc(O)c(O)cc2CCN1C(C)=O	–	–	inactive [at 15.1 µM]
Cc1cc2c(F)c(Oc3ncnn4cc(OCC(C)O)c(C)c34)ccc2[nH]1 (stereo not given)	36.6%	–	–
CC12CCC(OC3OC(CO)C(O)C(OC4OC(CO)C(O)C(O)C4O)C3O)CC1CCC1C2CCC2(C)/C(=C3/COC(=O)C3)CCC12O (stereo not given)	–	–	inactive [at 15.1 µM]
CO[C@H]1C[C@@H]2CC[C@@H](C)[C@@](O)(O2)C(=O)C(=O)N2CCCC[C@H]2C(=O)O[C@H]([C@H](C)C[C@@H]2CC[C@@H](OP(C)(C)=O)[C@H](OC)C2)CC(=O)[C@H](C)/C=C(\C)[C@@H](O)[C@@H](OC)C(=O)[C@H](C)C[C@H](C)/C=C/C=C/C=C/1C	-15.9% [at 33.1 µM]	–	–
